Five compounds from PubChem BioAssay (NCATS) can be followed below.

Assay [1] is described as follows: P-glycoprotein substrates identified in KB-3-1 adenocarcinoma cell line, qHTS therapeutic library screen (AID 1346986). Note: nearly all actives have a fitted effect of over 60% in size.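 Note: potency is the fitted concentration of half-maximal effect; potency is for cytotoxicity meaning loss of cell viability.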 The gist of the method:
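Resistance attributable to P-gp was assessed by comparing AC50 in KB-8-5-11 with parental KB-3-1 and by tariquidar reversal. Cells were exposed 72 h and viability read by CellTiter-Glo.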
On the technique in general: qHTS replaces the single test concentration by a dilution series.

Assay [2] is described as follows: qHTS to identify inhibitors of the type 1 interferon - major histocompatibility complex class I in skeletal muscle: primary screen against the NCATS Mechanism Interrogation Plate v5.0 (MIPE) Libary (AID 1347411).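 For activity change, negative = inhibition: plate controls were vehicle for no effect and reference inhibitor for full effect.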 Note: nearly all actives have a fitted effect of over 65% in size. Note: potency is the fitted concentration of half-maximal effect. The gist of the method:
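Luminescence from HiBiT-tagged endogenous HLA-B*08:01 served as the MHC class I read-out. CRISPR-engineered C25cl48 human myoblasts received 4.0 ng/ml IFN-beta plus compound for 24 hrs, with an 11-point, 1:3 series topping at 46 uM final.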

Assay [3] can be described thus: Primary qHTS for inhibitors of nuclear receptor binding SET domain protein 2 (NSD2) in an RCH-ACV wild type WT cells (2C) (AID 1645877). Note: nearly all actives have a fitted effect of over 70% in size.
In assay [4] the target is Glutathione peroxidase 1 (Homo sapiens) (UniProt P07203). The assay is described as follows: Primary qHTS Assay for Inhibitors of Recombinant Selenoprotein Glutathione Peroxidase 1 (GPX1) (AID 1845191). Note: nearly all actives have a fitted effect of over 65% in size. The gist of the method:
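Recombinant GPX1 (10 nM final) was preincubated with compound for 30 min at room temperature, then reacted with 1 mM GSH, 0.5 mM CHP, 0.5 mM NADPH and 100 nM glutathione reductase; NADPH fluorescence (340/450 nm) was read at 0 and 15 min.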

Assay [5] has as its target Phospholipid hydroperoxide glutathione peroxidase GPX4 (Homo sapiens) (UniProt P36969). Briefly: Primary qHTS Assay for Inhibitors of Recombinant Selenoprotein Glutathione Peroxidase 4 (GPX4) (AID 1845192). Note: % is set by controls: 0 for no effect and ±100 for the full control effect; nearly all actives have a fitted effect of over 65% in size. The settings on record: outcome: dose series up to 50 µM unless noted. The gist of the method: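 GR-coupled readout: 100 nM GR, 1 mM GSH, 0.5 mM NADPH; NADPH fluorescence (ex 340/em 450 nm) read at t=0 and after 15 min RT. GPX4 200 nM, preincubated 30 min with compound; substrate 0.5 mM CHP.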

Assay [6] in a line: qHTS drug screen for cell cycle checkpoint inhibitors in PARPi-resistant BRCA-mutant ovarian cancer cell lines. (AID 1963452; calls by dose curve; note: potency is the fitted concentration of half-maximal effect). The settings on record: PEO1/OlaR viability, CellTiter-Glo luminescence, 96 h; for Z-AUC: stronger effect = lower value. The gist of the method: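 PEO1, PEO4 and PEO1/OlaR ovarian cancer cells, 600 per well, exposed 96 h at 37C to a dilution series. Viability read by CellTiter-Glo luminescence, normalized to DMSO and empty wells; activity summarized as Z-AUC.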

The nature of assay [7]: P-glycoprotein substrates identified in KB-8-5-11 adenocarcinoma cell line, qHTS therapeutic library screen (AID 1346987). Note: nearly all actives have a fitted effect of over 65% in size. The gist of the method: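 Steps: plate 500 KB-8-5-11 cells/well in DMEM + 10% FCS (colchicine removed); pin compounds in dose-response; incubate 72 h, 37 degree C, 5% CO2; add CellTiter-Glo, 5 min; read luminescence.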
Assay [8] can be described thus: Viability counterscreen for antagonist of constitutive androstane receptor (CAR) against the NCATS DSHEA and TCM libraries (AID 1794837).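 Note: compound exposure lasted 24 h before viability reading; 0% is about no effect.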 The gist of the method:
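Fluorescence from CellTiter-Fluor reports live-cell protease activity in HepG2-CYP2B6-hCAR cells treated for 24 h with substances alongside 48 uM CITCO.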
For orientation: The purpose of a counterscreen is to sort out artefacts and off-target activity.

Assay [9] can be described thus: Viability counterscreen for agonist of constitutive androstane receptor (CAR) against the NCATS DSHEA and TCM libraries (AID 1794838). Note: 0% is about no effect. The gist of the method: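 In agonist mode, PK11195 is added at 0.75 uM final to HepG2-CYP2B6-hCAR cells dosed with test substances. Cultures incubate 24 h at 37C before a protease-based fluorogenic viability readout.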
Assay [10] addresses Nuclear receptor subfamily 1 group I member 3 (Homo sapiens) (UniProt Q14994). Briefly: Primary qHTS for agonist of constitutive androstane receptor (CAR) against the NCATS DSHEA and TCM libraries (AID 1794839).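 Note: HepG2 cells expressing human CAR with a CYP2B6 reporter plus PK11195 antagonist; 0% is about no effect.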 The gist of the method: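 Cells stably carrying hCAR and a CYP2B6 reporter (HepG2 background) are seeded and allowed 5 h to adhere. Substances at multiple concentrations are added alongside 0.75 µM PK11195, and luciferase signal is measured after 24 h.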

The nature of assay [11]: HepG2 viability counterscreen (readout 2: ATP content) against the NCATS DSHEA and TCM libraries (AID 1794840).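 Note: HepG2 cells exposed to substances for about 24 h; 0% is about no effect.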 The gist of the method:
(§1)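 Cytotoxicity was assessed in HepG2 cells plated at 1,000 cells/well and exposed for about 24 hours to a concentration series. Protease activity and ATP content were measured sequentially in each well.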

A short description of assay [12]: HepG2 viability counterscreen (readout 1: protease activity) against the NCATS DSHEA and TCM libraries (AID 1794841).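 Note: cells exposed to compounds for about 24 h before the protease read; 0% is about no effect.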 The gist of the method: as §1
Assay [13] concerns the target Cytochrome P450 2D6 (Homo sapiens) (UniProt P10635). Briefly: qHTS for inhibitors of CYP2D6 against the NCATS DSHEA and TCM libraries (AID 1919972). Note: % is set by controls: 0 for no effect and ±100 for the full control effect. The gist of the method: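 Luminescent P450-Glo read-out of CYP2D6 turnover of a luciferin substrate after NADPH-driven reaction of 30-45 min at room temperature. Compounds were first preincubated 15 min with enzyme at titrated concentrations; quinidine was the intraplate control.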

Assay [14] addresses Cytochrome P450 2C9 (Homo sapiens) (UniProt P11712). Briefly: qHTS for inhibitors of CYP2C9 against the NCATS DSHEA and TCM libraries (AID 1919973). Note: potency is the fitted concentration of half-maximal effect. The gist of the method: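 Read-out is luminescence after P450-Glo detection (30 min, RT). Before that: 15 min compound–enzyme preincubation, then 30-45 min reaction with 1x NADPH regeneration solution, substrate concentration isoform-specific.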

The nature of assay [15]: KB-3-1 P-gp reporter qHTS against the NCATS DSHEA and TCM libraries (AID 1919975). Note: 0% is about no effect. The gist of the method:
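72 h exposure of KB-3-1 cells (DMEM, 10% FBS) to DSHEA/TCM samples, concentration-response; cell viability measured as CellTiter-Glo luminescence after 30 min at room temperature.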

Assay [16] has as its target Cytochrome P450 1A2 (Homo sapiens) (UniProt P05177). The assay is described as follows: qHTS for inhibitors of CYPIA2 against the NCATS DSHEA and TCM libraries (AID 1919976).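 Note: light from luciferin formed by CYP1A2 from a pro-luciferin substrate; % is set by controls: 0 for no effect and ±100 for the full control effect.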 The gist of the method: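 CYP1A2 + luciferin substrate, 100 mM KPO4-type buffer; cmpd 15 min RT; 1x NADPH regen, 30-45 min RT dark; detection reagent 30 min RT; luminescence. Minus-enzyme wells as background; furafylline intraplate control.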

Assay [17] can be described thus: qHTS Counterscreen for compound interference against the NCATS DSHEA and TCM libraries (AID 1919978). Note: % of control where 0% means no effect. Particulars: firefly luciferase detection reagent interference, luminescence. The gist of the method:
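Read-out is luminescence after 30 min at RT with luciferin detection reagent. Before that, compounds (19.5 nM to 39.8 uM final) sat 15 min at RT with 1 uM D-luciferin or 100 mM potassium phosphate buffer. PTC124 served as intraplate control.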

The nature of assay [18]: Dual reporter qHTS for agonist of Pregnane X Receptor (hPXR) against the NCATS DSHEA and TCM libraries: Fluorescence readout (AID 1920058). Note: 0% is about no effect. The gist of the method: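 HepG2 hPXR-Luc, 2000 cells/well, 5 h attach; cpds ~24 h, 37 °C/5% CO2; CellTiter-Fluor 1 h; fluor. Ex/Em 405/540 nm = viability.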
The target in assay [19] is Nuclear receptor subfamily 1 group I member 2 (Homo sapiens) (UniProt O75469). Briefly: Dual reporter qHTS for agonist of Pregnane X Receptor (hPXR) against the NCATS DSHEA and TCM libraries: Luminescence readout (AID 1920059). Note: 0% is about no effect. The gist of the method: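 hPXR-LucHepG2 cells in phenol red-free DMEM with 5% charcoal-stripped FBS, 2000 cells/well, attached 5 h, then exposed 24 h at 37C to compounds; rifampicin as positive agonist control (2.8 nM–92 uM). Luciferase luminescence read.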
Nuclear receptor subfamily 1 group I member 2 (Homo sapiens), sequence (O75469 whole entry, looked up): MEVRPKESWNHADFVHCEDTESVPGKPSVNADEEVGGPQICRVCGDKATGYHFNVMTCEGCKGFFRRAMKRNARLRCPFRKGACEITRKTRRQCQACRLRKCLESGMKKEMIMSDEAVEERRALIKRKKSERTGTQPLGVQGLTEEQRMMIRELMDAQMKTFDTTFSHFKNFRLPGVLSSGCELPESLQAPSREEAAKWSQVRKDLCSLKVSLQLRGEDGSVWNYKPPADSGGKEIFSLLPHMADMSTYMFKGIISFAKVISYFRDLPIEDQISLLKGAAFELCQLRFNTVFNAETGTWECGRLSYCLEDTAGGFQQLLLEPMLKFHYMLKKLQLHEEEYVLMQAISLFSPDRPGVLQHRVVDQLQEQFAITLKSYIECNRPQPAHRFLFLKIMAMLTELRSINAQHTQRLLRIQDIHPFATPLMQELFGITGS

Assay [20] shares this target. The assay is described as follows: Dual reporter qHTS for antagonist of Pregnane X Receptor (hPXR) against the NCATS DSHEA and TCM libraries: Luminescence Readout (AID 1920060).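 Note: HepG2 cells carrying hPXR luciferase reporter stimulated with rifampicin at 2 µM; 0% is about no effect.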 The gist of the method: (§2)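 hPXR-Luc HepG2 cells exposed 24 h at 37 C to compounds with 2 uM rifampicin in antagonist mode; luciferase luminescence measured by ONE-Glo, with CellTiter-Fluor viability read beforehand.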

Assay [21] in a line: Dual reporter qHTS for antagonist of Pregnane X Receptor (hPXR) against the NCATS DSHEA and TCM libraries: Fluorescence Readout (AID 1920061). Note: 0% is about no effect. The gist of the method: as §2
Assay [22] has as its target Calcium and integrin-binding protein 1 (Homo sapiens) (UniProt Q99828). The assay is described as follows: Primary qHTS for Identification of Calcium Integrin Binding Protein 1 (CIB1) Competitor (AID 1508620).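 Note: GST tagged CIB1 binding a fluorescein labelled alphaIIb integrin peptide tracer; top concentration of the series differs between compounds; % is set by controls: 0 for no effect and ±100 for the full control effect.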 The gist of the method: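 Fluorescence polarization competition: CIB1-GST (1 uM final) preincubated with compound 15 min at room temperature, then FITC-labeled alphaIIb peptide (100 nM final) added for another 15 min. Polarization read at Ex 480/Em 540.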

Assay [23] concerns the target N-terminal Xaa-Pro-Lys N-methyltransferase 1 (Homo sapiens) (UniProt Q9BV86). Briefly: Confirmatory qHTS for Inhibitors of N-terminal methyltransferase 1 (NTMT1): MTaseGlo Assay (AID 1645874). The gist of the method:
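NTMT1 (125 nM) preincubated 15 min with compound and 100 uM SAM, then 1 uM SPKRIA peptide added for 30 min at room temperature. SAH detected by MTase-Glo luminescence; normalized to no-enzyme and DMSO controls, fitted to 4-parameter Hill.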

Assay [24] addresses Catechol O-methyltransferase (Homo sapiens) (UniProt P21964). Briefly: Confirmatory Screen for Target Class Profiling of Small Molecule Inhibitors of Methyltransferases (AID 1745852; calls by dose curve; note: potency is the fitted concentration of half-maximal effect). The settings on record: MTase-Glo luminescence, SAH detection, recombinant enzyme; measured here: COMT max response; stronger effect = lower value.
The target in assay [25] is Guanidinoacetate N-methyltransferase (Homo sapiens) (UniProt Q14353). Described as above. Particulars: activity change, negative = inhibition: at 57.3 µM (top of the series) unless noted.
Assay [26] has as its target Nicotinamide N-methyltransferase (Homo sapiens) (UniProt P40261). The description is as above. Particulars: MTase-Glo luminescence, SAH detection, recombinant enzyme; measured here: NNMT max response; stronger effect = lower value.
The target in assay [27] is Phenylethanolamine N-methyltransferase (Homo sapiens) (UniProt P11086). Described as above. The settings on record: MTase-Glo luminescence, SAH detection, recombinant enzyme; measured here: PNMT max response; stronger effect = lower value.
Phenylethanolamine N-methyltransferase (Homo sapiens), sequence (P11086 whole entry, looked up): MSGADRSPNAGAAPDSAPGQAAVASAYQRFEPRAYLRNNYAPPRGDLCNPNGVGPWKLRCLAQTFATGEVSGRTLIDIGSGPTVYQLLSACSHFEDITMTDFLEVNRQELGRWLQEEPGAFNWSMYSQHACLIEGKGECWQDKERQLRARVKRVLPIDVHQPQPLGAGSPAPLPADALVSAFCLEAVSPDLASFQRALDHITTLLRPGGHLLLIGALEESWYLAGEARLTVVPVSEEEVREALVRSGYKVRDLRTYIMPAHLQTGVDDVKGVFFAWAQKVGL
The nature of assay [28]: qHTS assay to identify inhibitors of the type 1 interferon - major histocompatibility complex class I in skeletal muscle: Counter screen cell viability and HiBit confirmation (AID 1347412). Note: % is set by controls: 0 for no effect and ±100 for the full control effect; nearly all actives have a fitted effect of over 60% in size. The settings on record: iHSKM muscle cells + IFN-b, HiBiT or CellTiter-Glo, 24 h; HiBiT; at 45.9 µM (top of the series). The gist of the method: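 Myoblasts (C25cl48, HLA-B HiBiT) seeded in medium without dexamethasone, IFN-b 4 ng/ml added except unstimulated columns; 1 hr later compounds pinned (12-pt 1:3, top 46 uM final). Incubated 24 hrs, lysed 10 min, luminescence measured.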

Where [29] appears, read: measured here: PEO1 parental Z-AUC.

Inconclusive results are not listed. The source made the active and inactive calls. Unless noted, calls come from the whole dose curve; as a rule, active = well fitted curve in the direction sought with a large enough effect; inconclusive = small, poorly fitted or top-dose-only effect, or another doubt; inactive = no such curve, though single readings can be large; an effect the other way counts as inactive or inconclusive.

Glutathione peroxidase 1 (Homo sapiens), sequence (P07203 whole entry, looked up): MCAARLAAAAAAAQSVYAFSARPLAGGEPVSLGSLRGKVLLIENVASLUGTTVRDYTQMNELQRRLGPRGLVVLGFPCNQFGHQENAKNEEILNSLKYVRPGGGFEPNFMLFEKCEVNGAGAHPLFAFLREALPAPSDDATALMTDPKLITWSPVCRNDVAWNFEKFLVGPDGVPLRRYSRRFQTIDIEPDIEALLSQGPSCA
Nicotinamide N-methyltransferase (Homo sapiens), sequence (P40261 whole entry, looked up): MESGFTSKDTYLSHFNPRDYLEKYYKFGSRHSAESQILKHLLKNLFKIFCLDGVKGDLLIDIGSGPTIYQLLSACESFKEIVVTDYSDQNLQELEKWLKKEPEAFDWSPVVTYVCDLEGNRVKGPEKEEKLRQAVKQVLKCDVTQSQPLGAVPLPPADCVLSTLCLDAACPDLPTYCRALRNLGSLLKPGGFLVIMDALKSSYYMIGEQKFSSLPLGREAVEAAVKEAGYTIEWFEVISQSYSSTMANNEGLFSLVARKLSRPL
Catechol O-methyltransferase (Homo sapiens), sequence (P21964 whole entry, looked up): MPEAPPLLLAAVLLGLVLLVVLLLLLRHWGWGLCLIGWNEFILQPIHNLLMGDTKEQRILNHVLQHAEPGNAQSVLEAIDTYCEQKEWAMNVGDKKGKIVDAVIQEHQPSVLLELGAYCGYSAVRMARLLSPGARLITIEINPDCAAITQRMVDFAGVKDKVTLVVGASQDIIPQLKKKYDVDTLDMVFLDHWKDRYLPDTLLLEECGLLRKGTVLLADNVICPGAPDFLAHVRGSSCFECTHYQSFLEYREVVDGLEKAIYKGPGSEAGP
Calcium and integrin-binding protein 1 (Homo sapiens), sequence (Q99828 whole entry, looked up): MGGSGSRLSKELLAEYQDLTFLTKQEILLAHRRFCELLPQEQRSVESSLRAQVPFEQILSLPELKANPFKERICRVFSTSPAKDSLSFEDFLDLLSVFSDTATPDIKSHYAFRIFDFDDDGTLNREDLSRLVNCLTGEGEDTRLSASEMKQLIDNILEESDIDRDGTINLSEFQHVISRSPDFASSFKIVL
Cytochrome P450 2C9 (Homo sapiens), sequence (P11712 whole entry, looked up, canonical isoform): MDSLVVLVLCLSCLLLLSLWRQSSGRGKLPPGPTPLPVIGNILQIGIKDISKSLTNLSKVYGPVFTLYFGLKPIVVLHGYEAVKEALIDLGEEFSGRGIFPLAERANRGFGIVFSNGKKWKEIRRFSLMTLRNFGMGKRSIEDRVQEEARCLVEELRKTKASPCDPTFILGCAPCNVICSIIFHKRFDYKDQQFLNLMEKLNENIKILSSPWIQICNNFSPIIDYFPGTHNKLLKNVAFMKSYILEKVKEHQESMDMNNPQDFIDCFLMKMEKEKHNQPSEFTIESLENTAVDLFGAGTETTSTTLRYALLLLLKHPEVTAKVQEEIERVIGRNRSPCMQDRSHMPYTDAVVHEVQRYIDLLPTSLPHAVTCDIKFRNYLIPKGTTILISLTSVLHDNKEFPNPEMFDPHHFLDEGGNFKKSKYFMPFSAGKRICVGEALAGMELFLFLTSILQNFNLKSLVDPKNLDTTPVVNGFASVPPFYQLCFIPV
Nuclear receptor subfamily 1 group I member 3 (Homo sapiens), sequence (Q14994 whole entry, looked up): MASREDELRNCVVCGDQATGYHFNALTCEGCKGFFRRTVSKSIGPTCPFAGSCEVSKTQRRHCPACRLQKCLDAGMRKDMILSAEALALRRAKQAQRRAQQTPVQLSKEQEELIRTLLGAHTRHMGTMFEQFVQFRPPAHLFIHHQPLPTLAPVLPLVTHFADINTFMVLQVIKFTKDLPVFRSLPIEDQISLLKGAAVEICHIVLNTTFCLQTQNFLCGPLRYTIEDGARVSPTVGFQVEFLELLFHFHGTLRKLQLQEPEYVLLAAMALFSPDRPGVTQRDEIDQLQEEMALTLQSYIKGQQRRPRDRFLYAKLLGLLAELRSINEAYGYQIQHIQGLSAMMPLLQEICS
Cytochrome P450 1A2 (Homo sapiens), sequence (P05177 whole entry, looked up): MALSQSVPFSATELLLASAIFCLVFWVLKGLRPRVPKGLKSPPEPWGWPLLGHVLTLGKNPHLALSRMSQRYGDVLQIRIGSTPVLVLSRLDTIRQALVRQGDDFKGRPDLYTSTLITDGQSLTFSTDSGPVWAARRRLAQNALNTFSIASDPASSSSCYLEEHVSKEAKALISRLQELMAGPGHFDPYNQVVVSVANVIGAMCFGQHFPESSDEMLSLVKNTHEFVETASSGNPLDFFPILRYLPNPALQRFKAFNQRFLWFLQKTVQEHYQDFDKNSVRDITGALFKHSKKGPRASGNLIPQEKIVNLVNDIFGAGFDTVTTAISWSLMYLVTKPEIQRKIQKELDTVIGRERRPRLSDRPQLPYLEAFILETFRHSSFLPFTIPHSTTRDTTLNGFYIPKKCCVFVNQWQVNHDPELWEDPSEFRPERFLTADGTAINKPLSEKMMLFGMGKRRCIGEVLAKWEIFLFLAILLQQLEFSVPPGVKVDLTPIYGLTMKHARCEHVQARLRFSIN
N-terminal Xaa-Pro-Lys N-methyltransferase 1 (Homo sapiens), sequence (Q9BV86 whole entry, looked up): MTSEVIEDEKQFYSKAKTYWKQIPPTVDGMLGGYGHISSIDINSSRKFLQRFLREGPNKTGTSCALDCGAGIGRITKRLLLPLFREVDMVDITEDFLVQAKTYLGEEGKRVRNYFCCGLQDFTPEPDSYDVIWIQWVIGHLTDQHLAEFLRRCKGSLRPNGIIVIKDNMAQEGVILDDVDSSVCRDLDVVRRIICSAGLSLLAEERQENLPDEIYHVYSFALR
Phospholipid hydroperoxide glutathione peroxidase GPX4 (Homo sapiens), sequence (P36969 whole entry, looked up): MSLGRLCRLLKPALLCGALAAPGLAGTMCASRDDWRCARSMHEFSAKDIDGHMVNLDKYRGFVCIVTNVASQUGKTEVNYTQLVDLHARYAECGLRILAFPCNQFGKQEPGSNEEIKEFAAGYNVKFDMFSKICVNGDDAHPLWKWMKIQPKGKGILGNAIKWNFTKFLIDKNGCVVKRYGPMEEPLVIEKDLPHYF
Cytochrome P450 2D6 (Homo sapiens), sequence (P10635 whole entry, looked up): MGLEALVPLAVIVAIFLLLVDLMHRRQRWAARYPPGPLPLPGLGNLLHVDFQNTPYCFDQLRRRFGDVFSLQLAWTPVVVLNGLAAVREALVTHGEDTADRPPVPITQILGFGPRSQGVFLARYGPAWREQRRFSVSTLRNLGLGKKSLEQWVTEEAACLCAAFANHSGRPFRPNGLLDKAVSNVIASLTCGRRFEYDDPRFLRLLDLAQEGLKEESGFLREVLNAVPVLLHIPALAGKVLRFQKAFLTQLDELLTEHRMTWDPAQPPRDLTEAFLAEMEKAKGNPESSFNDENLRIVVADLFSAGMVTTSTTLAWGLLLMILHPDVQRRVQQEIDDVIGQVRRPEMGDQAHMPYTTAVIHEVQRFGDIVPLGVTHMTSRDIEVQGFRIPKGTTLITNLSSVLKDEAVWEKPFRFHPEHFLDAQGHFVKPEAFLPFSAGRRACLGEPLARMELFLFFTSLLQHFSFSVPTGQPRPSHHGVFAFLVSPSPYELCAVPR

As for `CNC(=O)c1c(C)oc2cc(Oc3ncnc4cc(OC)c(OC)cc34)ccc12`, the Potency result in [1], in [2], in assay [3], in assay [4] and in assay [5] was “inactive” throughout. Also, the results for the Z-AUC in assay [6], in assay [6] (setting [29]) and in assay [6] (measured here: PEO4 Z-AUC) were -0.474 (inactive), -0.16 and -0.205, respectively.

For the compound `O=C(O[C@@H]1Cc2c(O)cc(O)cc2O[C@H]1c1cc(O)c(O)c(O)c1)c1cc(O)c(O)c(O)c1`, the Potency result in assay [1] and in [7] was “inactive” throughout. Besides, the outcome in assay [8], in assay [9], in assay [10], in assay [11], in [12] and in assay [13] was “inactive” each time. Also, the outcome in [15], in assay [16], in assay [18], in assay [19], in assay [20] and in assay [21] was “inactive” in each case. Also, the Potency in assay [14] was 12.6 µM (active). In addition, in assay [17], the max response is -4.04% (inactive).

Regarding `CN(Cc1nccs1)c1ncnc2ccc(-c3ccc4c(c3)OCO4)cc12`, the Potency result in assay [1] and in [4] was “inactive” throughout. For the same compound, the outcome in assay [22] was “inactive”. The Potency in assay [23] is 11.5 µM (active); in assay [25], 24.1 µM (active). Also, the activity in assay [24] was -82.4%; in [26], -71.7%; in [27], -84.4%.

Take `COc1ccc2c(c1O)OC(C)(C)c1c-2ccc2c1C(=O)N(c1ccc(C(=O)c3ccccc3)cc1)C2=O`: the Potency result in assay [1] and in assay [4] was “inactive” throughout.

In the case of `COCc1c(-c2ccc(NC(=O)Nc3cc(C(F)(F)F)ccc3F)c(F)c2)c2c(N)ncnn2c1CN1CCOCC1`, the Potency in [1] is 16.4 µM (active); in assay [2], 3.3 µM (active); in assay [6], 3.47 µM (active). Also, the Potency entry in assay [4] was “inactive”. In addition, the figures for the Z-AUC in [6] (setting [29]) and in [6] (measured here: PEO4 Z-AUC) were -1.33 and -1.61, respectively. In [28], the activity change, negative = inhibition was -92% (inactive).
